Where two headings read alike, the source gives them in different places.

Parameters in all cases: species or system human, MV4-11 + K-562 + COLO205 + SK-N-BE2 + OVCAR-8
For one test, the system named is CDK10. Conditions: read-out: apparent Kd; compound concentrations:100 nM and 1000 nM (sheet 'Samples'); n = 1.
The test system of the next test is CDK2. As to conditions: read-out: apparent Kd, compound concentrations: 100 nM and 1000 nM (sheet 'Samples'), n = 1.
The test system of another test is CDK6. As to conditions: read-out: apparent Kd, compound concentrations: 100 nM and 1000 nM (sheet 'Samples'), n = 1.
For the next test, the system named is CSNK2A2. As to conditions: read-out: apparent Kd; compound concentrations: 100 nM and 1000 nM (sheet 'Samples'), CATDS: 0.29769898154006003; n = 1.
The next test relates to CDC42. As to conditions: read-out: apparent Kd; compound concentrations:100 nM and 1000 nM (sheet 'Samples'); n = 1.
In a further test the test system is PIK3CB. As to conditions: read-out: apparent Kd; compound concentrations:100 nM and 1000 nM (sheet 'Samples'); n = 1.
Another test relates to RAB5C. As to conditions: read-out: apparent Kd; compound concentrations:100 nM and 1000 nM (sheet 'Samples'); n = 1.
The test system of another test is CDK16. Conditions: read-out: apparent Kd, compound concentrations: 100 nM and 1000 nM (sheet 'Samples'), n = 1.
A further test relates to T1, DJA1.
T1 construct: gene DNAJA1
As to conditions: read-out: apparent Kd; compound concentrations: 100 nM and 1000 nM (sheet 'Samples'), CATDS: 0.17087221308304101; n = 1.

For the next test, the system named is GSK3A. Conditions: read-out: apparent Kd, compound concentrations: 100 nM and 1000 nM (sheet 'Samples'), n = 1.
The test system of a further test is GSK3B. Conditions: read-out: apparent Kd, compound concentrations: 100 nM and 1000 nM (sheet 'Samples'), n = 1.
A further test has as its system NQO2. As to conditions: read-out: apparent Kd, compound concentrations: 100 nM and 1000 nM (sheet 'Samples'), n = 1.
In another test the test system is PDXK. Conditions: read-out: apparent Kd; compound concentrations: 100 nM and 1000 nM (sheet 'Samples'), CATDS: 0.14245217988019501; n = 1.
The subject of a further test is CDK17. Conditions: read-out: apparent Kd; compound concentrations: 100 nM and 1000 nM (sheet 'Samples'), CATDS: 5.2851487986603697E-2; n = 1.
The next test deals with CDK9. As to conditions: read-out: apparent Kd; compound concentrations: 100 nM and 1000 nM (sheet 'Samples'), CATDS: 7.0025924153680405E-2; n = 1.
In a further test the test system is CDKL5. As to conditions: read-out: apparent Kd; compound concentrations: 100 nM and 1000 nM (sheet 'Samples'), CATDS: 0.107974532487744; n = 1.
In another test the test system is DYRK1A. As to conditions: read-out: apparent Kd; compound concentrations: 100 nM and 1000 nM (sheet 'Samples'), CATDS: 7.1113198150105694E-2; n = 1.
The subject of the next test is MAPK14. As to conditions: read-out: apparent Kd; compound concentrations: 100 nM and 1000 nM (sheet 'Samples'), CATDS: 5.6581371759273497E-2; n = 1.
The subject of a further test is MAPK7. Conditions: read-out: apparent Kd; compound concentrations: 100 nM and 1000 nM (sheet 'Samples'), CATDS: 4.4821094432651497E-2; n = 1.
Another test relates to MAPK9. Conditions: read-out: apparent Kd; compound concentrations: 100 nM and 1000 nM (sheet 'Samples'), CATDS: 4.6942214024324101E-2; n = 1.
A further test concerns MELK. As to conditions: read-out: apparent Kd; compound concentrations: 100 nM and 1000 nM (sheet 'Samples'), CATDS: 4.5559662583992203E-2; n = 1.
The test system of the next test is PRKD2. As to conditions: read-out: apparent Kd; compound concentrations: 100 nM and 1000 nM (sheet 'Samples'), CATDS: 5.0441088598544299E-2; n = 1.
For a further test, the system named is TP53RK. As to conditions: read-out: apparent Kd; compound concentrations: 100 nM and 1000 nM (sheet 'Samples'), CATDS: 4.9816696124222203E-2; n = 1.

Regarding `CC(=O)Nc1cccc(C#Cc2cncnc2Nc2ccc(OCc3cccc(F)c3)c(Cl)c2)c1` [GW703087X], in the test on CDK10, the potency estimated from few doses was 1.54 µM.

For the compound `Cl.NS(=O)(=O)c1ccc(N/N=C2\C(=O)Nc3cccc(CCc4ccncc4)c32)cc1` [GW352430A], the results for the potency estimated from few doses in the test on CDK2 (CATDS: 0.44900253923849898), in the test with CDK6 (CATDS: 0.29293356798223702) and in the test with CSNK2A2 were 0.936 µM, 2.16 µM and 2.07 µM, respectively.

On to `O=c1cc(N2CCOCC2)nc2n(Cc3cccc(C(F)(F)F)c3)ccn12` [GSK2297543A], for which the figures for the potency estimated from few doses in the test on CDC42, with PIK3CB and in the test on RAB5C were 1.4 µM, 0.274 µM and 0.976 µM, respectively.

With `Cn1cc(C2=C(c3cccc(Br)c3)C(=O)NC2=O)c2ccccc21` [RO0317625-000], the potency estimated from few doses with CDK16 (CATDS: 0.11881037811930099) was 2.31 µM; in the test with DJA1, 0.881 µM; in the test on GSK3A (CATDS: 0.21400406250920001), 0.574 µM; in the test with GSK3B (CATDS: 0.248828524546996), 0.447 µM; in the test on NQO2 (CATDS: 0.16613061012500299) it was 0.935 µM; in the test on PDXK, 1.34 µM.

On to `CCC(NN(C)C)=C1C(=O)Nc2ccc(C(C)=O)cc21` [BI00036838], for which the potency estimated from few doses was 0.753 µM in the test on CDK16 (CATDS: 6.3187514520784194E-2); 1.21 µM in the test with CDK17; 1.64 µM in the test with CDK2 (CATDS: 4.7813901315705599E-2); 0.895 µM with CDK6 (CATDS: 5.8978881187618598E-2); 0.59 µM with CDK9; 0.233 µM in the test with CDKL5. Also, the potency estimated from few doses in the test on DYRK1A is 0.569 µM; in the test on GSK3A (CATDS: 0.31666625502072798), 0.0273 µM; in the test with GSK3B (CATDS: 0.45532128509290898) it was 0.015 µM; in the test on MAPK14 it was 0.999 µM; with MAPK7 it was 2.06 µM; with MAPK9, 1.75 µM. Further, the potency estimated from few doses was 1.94 µM with MELK, 0.942 µM with NQO2 (CATDS: 5.78366102928662E-2), 1.39 µM in the test on PRKD2 and 1.44 µM in the test with TP53RK.

Values taken from publication PMC11062922 (Nature Chemical Biology, 2023).
